Some test systems named below: T-47D breast; BT-549 breast; MDA-MB-435 melanoma; SW-620 colon; MCF7 breast; HCT-116 colon; HCC-2998 colon; KM12 colon.
Holding throughout (assay): NCI-60 one-dose screen, 48 h (100 = growth as untreated, 0 = no growth, -100 = all killed)
What all share (details): 10 µM unless noted

Compounds without any hit were thinned out: in the full panel of roughly 83,000, 20% have a hit.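 Compound tested at a single concentration for 48 hours in 96-well plates; a percent growth value below 10 was scored as active.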 A number with no mark means an inactive call. Activity calls are given as the source filed them.

Regarding `O=C(NCCc1ccc(O)c(O)c1)C12CC3CC(CC(C3)C1)C2`, the growth in the experiment with T-47D breast is 93.1%; in the experiment with BT-549 breast, 92.7%; with MDA-MB-435 melanoma, 107%; in the experiment on SW-620 colon it was 91%; in the experiment with MCF7 breast it was 89.4%; with HCT-116 colon, 82.6%. Further, the values for the growth with HCC-2998 colon and in the experiment with KM12 colon were 115% and 117%, respectively.

For the molecule `Cc1ccc2nc3ccccc3c(NCc3ccccc3)c2c1`, the growth was 63.6% in the experiment with T-47D breast; 69% with BT-549 breast; 58.2% in the experiment with MDA-MB-435 melanoma; 24.3% in the experiment on SW-620 colon; 11.2% in the experiment with MCF7 breast; 9.4% (active) in the experiment on HCT-116 colon. In addition, the values for the growth with HCC-2998 colon and with KM12 colon were -21.4% (active) and 56.3%, respectively.

As for `O=C(NCCCNc1cc(-c2cn(-c3ccccc3)nc2-c2cccc(O)c2)ccn1)c1ccccc1`, the growth in the experiment with T-47D breast is -13.8% (active); in the experiment with BT-549 breast, 10.3%; with MDA-MB-435 melanoma, -10.5% (active); with SW-620 colon it was -32.4% (active); in the experiment with MCF7 breast, 23%; in the experiment with HCT-116 colon, 24.8%. Further, the growth in the experiment with HCC-2998 colon is -26.1% (active); in the experiment with KM12 colon, 20.2%.

As for `CCOC(=O)C/C(C)=N\NC(=O)c1ccncc1`, the growth in the experiment on T-47D breast was 92.1%; with BT-549 breast, 97.8%; in the experiment on MDA-MB-435 melanoma, 91.7%; in the experiment on SW-620 colon, 107%; in the experiment with MCF7 breast, 93.2%; with HCT-116 colon, 89.3%. Besides, the values for the growth with HCC-2998 colon and in the experiment with KM12 colon were 98.7% and 107%, respectively.

Take `C[C@]12CC[C@@H]3c4cc(OC(F)F)c(O)cc4CC[C@H]3[C@@H]1CC[C@@H]2OS(N)(=O)=O`: the growth is 47% in the experiment with T-47D breast; 67.7% in the experiment on BT-549 breast; 0.824% (active) with MDA-MB-435 melanoma; 31.2% in the experiment on SW-620 colon; 24.2% with MCF7 breast; 29.8% in the experiment with HCT-116 colon. The values for the growth in the experiment on HCC-2998 colon and in the experiment on KM12 colon were 47.5% and 18.9%, respectively.

As for `O=c1[nH]ccc2nc(N3CCC(O)CC3)nc(Nc3ccc(N4CCOCC4)cc3)c12`, the growth in the experiment on T-47D breast is 73%; in the experiment with BT-549 breast, 29.7%; with MDA-MB-435 melanoma, 40.6%; in the experiment on SW-620 colon, 39.6%; in the experiment with MCF7 breast, 44.2%; in the experiment with HCT-116 colon it was 22.8%. The growth with HCC-2998 colon was 80.3%; in the experiment on KM12 colon, 8.57% (active).

For the molecule `O=C1C=C[C@]2(C[C@@H](c3cccc(C(F)(F)F)c3)O[C@@H](c3cccc(C(F)(F)F)c3)O2)O1`, the growth in the experiment with T-47D breast was -49.6% (active); in the experiment with BT-549 breast, -52.4% (active); in the experiment with MDA-MB-435 melanoma, -74.7% (active); with SW-620 colon, -48.1% (active); with MCF7 breast it was -7.92% (active); with HCT-116 colon, -70.6% (active). The values for the growth in the experiment with HCC-2998 colon and in the experiment on KM12 colon were 18% and 6.02% (active), respectively.

Take `CNC(=O)NCC1OC(n2cnc3c(NC(=O)Nc4ccccc4)ncnc32)C(O[Si](C)(C)C(C)(C)C)C1CC(=O)N(C)OC` (configuration not stated): the growth with T-47D breast is -34% (active); with BT-549 breast, 25.5%; in the experiment on MDA-MB-435 melanoma, 7.75% (active); in the experiment on SW-620 colon, 23.7%; with MCF7 breast it was 3.29% (active); in the experiment on HCT-116 colon, 16.8%. Also, the results for the growth with HCC-2998 colon and with KM12 colon were -13.4% (active) and 17.2%, respectively.

`COc1cc(C2NC(=O)c3ccccc3N2)ccc1OCCCCCOc1c(OC)cc(C2=NOC(c3cc(OC)c(OC)c(OC)c3)C2)cc1OC` (configuration not stated): the growth with T-47D breast is 39.8%; in the experiment on BT-549 breast it was 1.13% (active); in the experiment with MDA-MB-435 melanoma, 23.3%; with SW-620 colon, 92.8%; in the experiment with MCF7 breast, 32.3%; in the experiment with HCT-116 colon, 60%. The growth with HCC-2998 colon is 80.5%; in the experiment with KM12 colon, 91.2%.

With `O=[N+]([O-])c1ccc(Sc2cccc[n+]2[O-])c2nonc12`, the growth was 54.9% in the experiment on T-47D breast; 109% with BT-549 breast; 97.9% with MDA-MB-435 melanoma; 23.5% with SW-620 colon; 25.5% with MCF7 breast; 2.05% (active) in the experiment with HCT-116 colon. Further, the growth in the experiment with HCC-2998 colon is 98.4%; in the experiment with KM12 colon it was 68.6%.

`O=C(NCCCNc1cc(-c2cn(-c3ccccc3)nc2-c2cccc(O)c2)ccn1)c1ccc(F)cc1`: the growth was -10.8% (active) in the experiment with T-47D breast; -6.04% (active) in the experiment on BT-549 breast; -67.7% (active) in the experiment on MDA-MB-435 melanoma; 5.38% (active) in the experiment on SW-620 colon; 13.7% in the experiment on MCF7 breast; 10.8% in the experiment on HCT-116 colon. Moreover, the growth with HCC-2998 colon is -60% (active); in the experiment on KM12 colon, 12%.

For the molecule `Cc1ccc(-c2cc(-c3cccnc3)[nH]c(=O)c2C#N)cc1`, the growth in the experiment with T-47D breast was 95.6%; in the experiment on BT-549 breast it was 111%; with MDA-MB-435 melanoma, 103%; with SW-620 colon, 102%; with MCF7 breast it was 94.7%; in the experiment with HCT-116 colon, 115%. For the same molecule, the growth was 102% with HCC-2998 colon and 101% in the experiment with KM12 colon.

Consider `CCOC(=O)/C=C/c1cc2cc(-c3csc4ccccc34)ccc2[nH]1`, for which the growth was 55% with T-47D breast; 69.6% with BT-549 breast; -10.4% (active) in the experiment with MDA-MB-435 melanoma; 46.4% in the experiment with SW-620 colon; 34.6% in the experiment with MCF7 breast; 60.1% with HCT-116 colon. Besides, the growth in the experiment with HCC-2998 colon is 33.4%; with KM12 colon, 23.2%.

With `COc1ccc(-c2nc3c(c(=O)n2C(C)=O)C(c2ccc(Cl)cc2)c2sc4c(Cl)cccc4c2O3)cc1` (configuration not stated), the growth with T-47D breast is 11.9%; in the experiment with BT-549 breast, -26.9% (active); with MDA-MB-435 melanoma, 0.072% (active); in the experiment on SW-620 colon, -17.5% (active); in the experiment with MCF7 breast it was 4.61% (active); in the experiment on HCT-116 colon, -58.6% (active). Also, the growth was -34.5% (active) with HCC-2998 colon and -8.16% (active) in the experiment on KM12 colon.

Source of the values: PubChem BioAssay (NCI).
